# According to the supplement of paper PMC10338343:
# ± gives the standard deviation. Whole data set: some 3,700 sequences, median “pre-steady-state target cleavage rate” near 0.02, cut for the highest 2% near 0.23. What follows is part of a selection rich in the highest values, with near analogues and random picks from the rest.
# Test system: MILI (PIWIL2) piRISC loaded with Kctd7 piRNA (26 nt)
# Experiment: pre-steady-state target cleavage rate (min^-1); MIWI and MILI are mouse PIWI proteins and EfPiwi is from a freshwater sponge; tags in brackets are library labels; higher = faster piRNA-guided slicing of the target
# Settings: guide: Kctd7 piRNA 5'p-UGUUAAUCUCUCAGAGAAGGUGACAG; auxiliary factor: 500 nM mouse GTSF1
# Method: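 Cleave-'n-Seq: a library of target RNAs (target site embedded in constant flanks, ACAGCATTCCGCGTTAGTGATATCCG... 5' flank; DNA-blocked outside the site) at 0.1 nM was incubated with 1 nM active mouse MILI or MIWI piRISC (synthetic 5'-monophosphorylated piRNA guide) with or without 500 nM mouse GTSF1 at 33 °C for 1 min to 16 h. Uncleaved targets were sequenced and normalised to non-target controls, and the pooled three trials were fitted to a burst-and-steady-state model to give the pre-steady-state cleavage rate (min^-1; k3 is constrained to at most 1e-4). Sequence is the target site only; target names encode pairing extent (gX:gY) and contiguous / 1-mismatch / 2-mismatch / bulge geometry. Fits with R² ≤ 0 are excluded.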
row,Sequence,pre-steady-state target cleavage rate
1,UAGUGUGUCACCUACUCUGAGAGAUUAAGA,0.1 ± 0.023
2,UAGUGUCUCACCUUCUCUGAGAGAUUUACA,0.196 ± 0.043
3,UAGUGUGUCACCUUCUCUGAGAGUUAAACA,0.146 ± 0.049
4,UAGUGACUCACCUUCAGUGAGAGAUUAACA,0.0471 ± 0.0078
5,UAGUGAGUCACCUUCUCUGAGAGAUUAAACA,0.33 ± 0.049
6,UAGUCUGUCACCUUCUCUGAGAGUUUUACA,0.171 ± 0.054
7,UAGUGACACACCUUCUCUGAGAGAUUCAACA,0.244 ± 0.061
8,UAGUGACACACCUUCUCUCUGAGAUUAACA,0.00653 ± 0.0037
9,UAGUGACAGUCCUUCUCUGAUGAGAUUAACA,0.00278 ± 0.0025
10,UAGUCUGUCACCUUCUCUGAGAGAUAAACA,0.132 ± 0.022
11,UAGUGAGUCACCUUCUCUGAGAGAUCAACA,0.0788 ± 0.025
12,UAGUGAGUCACCUUCUCCGAGAGAUUAACA,0.394 ± 0.084
13,UAGUGACUCACCUUGCUCUGAGAGAUUAACA,0.048 ± 0.016
14,UAGUCACACACCUUCUCUGAGAGAUUAACA,0.168 ± 0.011
15,UAGUGACUCACGUUCUCUGAGAGAUUUACA,0.0554 ± 0.015
16,UAGUGUGUCACCUUCUCUGAGAGAGUAACA,0.287 ± 0.056
17,UAGUGACAGACGUACUCUGAGAGAUUAACA,0.014 ± 0.0034
18,UAGUCUGUCUCCUUCUCUGAGAGAUUAAGA,0.054 ± 0.012
19,UAGUGAGUCACCUUCUCUGAGAGUUUAUCA,0.132 ± 0.049
20,UAGUCUGUCACCUUCCUGAGAGAUUAACA,0.0844 ± 0.028
21,UAGUGAGUCACCUUCUCUGAGAUAUUAACA,0.115 ± 0.017

row,Sequence,pre-steady-state target cleavage rate
1,UAGUGACACACCAACUCUGAGAGAUUAAGA,0.018 ± 0.0037
2,UAGUGUGUCACCUUCUCUGAGAGAUUAAACA,0.214 ± 0.029
3,UAGUGAGUCACCUUCUCUGAGAGAAAAACA,0.0915 ± 0.023
4,UAGUGACACACCUACUCUGAGACAUUAACA,0.0243 ± 0.0072
5,UAGUGAGUCACCUUCUCUGAGAGAUUAUCA,0.197 ± 0.037
6,UAGUGUGUCACCUUGUCUGAGAGAUUAACA,0.134 ± 0.021
7,UAGUGAGUCACCUUCACUGACAGAUUAACA,0.0411 ± 0.013
8,UAGUGACACACCUUCUCUGAGAGAUAUUCA,0.0197 ± 0.0083
9,UAGUGUGCUCACCUUCUCUGAGAGAUUAACA,0.205 ± 0.013
10,UAGUGUGUCACCUUCUCUGAGAGAUCUAACA,0.306 ± 0.071
11,UAGUGAGUGACCUUCUCUGAGACAUUAACA,0.0267 ± 0.0076
12,UAGUGUGUCACCUUCUCUGAGAAUUAACA,0.0848 ± 0.036
13,UAGUGUGUCACCUUCUCUGAGAGAUUUAACA,0.391 ± 0.052
14,UAGUGUGCACCUUCUCUGAGAGAUUAACA,0.196 ± 0.024
15,UAGUGACACACCUUCUCUGAGAGAUUUAACA,0.243 ± 0.023
16,UAGUGUGUCAGGUUCUCUGAGAGAUUAUGA,0.00789 ± 0.0035
17,UAGUGUGUCACCUUCUCUGAGAGAUAACA,0.0605 ± 0.02
18,UAGUGACAGAACCUUCUCUGAGAGAUUAACA,0.0771 ± 0.01
19,UAGUGAGUCACCUUCUCGAGAGAUUAACA,0.0598 ± 0.015
20,UAGUGACACAGCUUCUCUGUGAGAUUAACA,0.0271 ± 0.0057
